The text below walks through data of the supplement of paper PMC10121225.

Each structure is given as a SMILES string.
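Also: immunostained co-cultures imaged by high-content microscopy, Z-score per plate against mean and SD of 0.1% DMSO wells, compounds added on differentiation day 18, analysed day 21.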

The experiment relates to hN + hpA co-culture (H1 iNGN2 human neurons + human primary astrocytes). The experiment in a line: presynaptic density (SYNAPSIN1 puncta per MAP2 neurite area), Z-score vs DMSO controls; higher = more presynaptic puncta (synapse-promoting). The following applies: 3 µM; 72 h.
In the case of `OC(CC1c2ccccc2-c2cncn21)C1CCCCC1` (stereo not drawn), the “presynaptic density (Z-score)” value worked out at 0.156.
Under `Cc1cc(OCCCS(C)(=O)=O)cc(C)c1-c1cccc(COc2ccc3c(c2)OC[C@H]3CC(=O)O)c1` stands -0.294; under `COc1ccc(-n2nc(C(N)=O)c3c2C(=O)N(c2ccc(N4CCCCC4=O)cc2)CC3)cc1` [Apixaban], 0.0881.
`NC(=O)c1cccc(-c2cccc(OC(=O)NC3CCCCC3)c2)c1`: the “presynaptic density (Z-score)” value was -1.17.
In the case of `Cc1nnc(C(C)C)n1C1C[C@H]2CC[C@@H](C1)N2CC[C@H](NC(=O)C1CCC(F)(F)CC1)c1ccccc1` (stereo in doubt) [Maraviroc] it was -1.28.
As to `C[C@]1(O)C[C@@H](c2nc(-c3ccc4ccc(-c5ccccc5)nc4c3)c3c(N)nccn32)C1` [OSI-906 (Linsitinib)], the “presynaptic density (Z-score)” value amounted to 0.349.
Turning to `COc1cc2c(cc1O)CC[C@@H]1[C@@H]2CC[C@]2(C)[C@@H](O)CC[C@@H]12` [2-Methoxyestradiol (2-MeOE2)], the “presynaptic density (Z-score)” value is -0.808.
On to `COc1cccc(-c2cc(F)ccc2C2Cc3nc(N)nc(C)c3C(=O)N2)n1` (stereo not drawn), for which the “presynaptic density (Z-score)” value was 2.18.
`CCCc1nc2c(C)cc(-c3nc4ccccc4n3C)cc2n1Cc1ccc(-c2ccccc2C(=O)O)cc1`: the “presynaptic density (Z-score)” value was -0.154.
In the case of `Cc1c(C(=O)Nc2ccc(N3C[C@@H](C)O[C@@H](C)C3)nc2)cccc1-c1ccc(OC(F)(F)F)cc1` [LDE225 (NVP-LDE225,Erismodegib)] it was 0.612.
As to `CC(C)NCC(O)COc1ccc(COCCOC(C)C)cc1` (racemic), the “presynaptic density (Z-score)” value is -0.749.
As to `CN(C)Cc1ccc(-c2nc3cccc4c3n2CCNC4=O)cc1`, the “presynaptic density (Z-score)” value is -0.178.
In the case of `CN1C(=O)C(Cc2c[nH]c3ccccc23)NC1=S` (stereo not drawn) [5-(1H-Indol-3-ylmethyl)-3-methyl-2-thioxo-4-imidazolidinone] it was -0.458; in that of `CNC(=O)c1ccc(N2C(=S)N(c3ccc(C#N)c(C(F)(F)F)c3)C(=O)C2(C)C)cc1F` [Enzalutamide (MDV3100)], 0.664.
In the case of `Nc1nc(CC(=O)Nc2ccc(CCNC[C@H](O)c3ccccc3)cc2)cs1` [Mirabegron] it was -0.111; in that of `Cc1ccc2c(=O)c3cccc(CC(=O)O)c3oc2c1C` [DMXAA (Vadimezan)], -1.15; in that of `Nc1nc(N)c2nc(-c3cccc(O)c3)c(-c3cccc(O)c3)nc2n1`, 1.05.
For `COc1ccccc1Oc1c(NS(=O)(=O)c2ccc(C(C)(C)C)cc2)nc(-c2ncccn2)nc1OCCO` [Bosentan Hydrate], the “presynaptic density (Z-score)” value is 0.531.
Under `C[C@H](CS)C(=O)N1CCC[C@H]1C(=O)O` [Captopril] stands -1.61; under `Cc1cc2c(cc1CC(=O)c1sccc1S(=O)(=O)Nc1onc(C)c1Cl)OCO2` [Sitaxentan sodium], -0.569; under `CC(C)OC(=O)C1=CN(C(=O)c2ccc(F)c(F)c2)CC(C)(C)c2c1[nH]c1ccccc21`, -0.269.
Under `Oc1ncnc2[nH]ncc12` [Allopurinol] stands -0.774; under `O=C(c1ccc(Nc2nccc(-c3cc4ccccc4s3)n2)cc1)N1CCC(N2CCCC2)CC1`, 0.27; under `CC(C)N(CCCNC(=O)Nc1ccc(C(C)(C)C)cc1)C[C@H]1O[C@@H](n2cc(Br)c3c(N)ncnc32)[C@H](O)[C@@H]1O`, -0.407.
On to `Cc1ccc(NC(=O)c2ccc(CN3CCN(C)CC3)cc2)cc1Nc1nccc(-c2cccnc2)n1` [Gleevec (Imatinib)], for which the “presynaptic density (Z-score)” value is -0.283.
Take `C=CCc1cccc(C=NNC(=O)CN2CCN(Cc3ccccc3)CC2)c1O`: the “presynaptic density (Z-score)” value is -1.87.
In the case of `COc1nc(C)cnc1NS(=O)(=O)c1cccnc1-c1ccc(-c2nnco2)cc1` [Zibotentan (ZD4054)] it was -1.1; in that of `CC#CCn1c(N2CCC[C@@H](N)C2)nc2c1c(=O)n(Cc1nc(C)c3ccccc3n1)c(=O)n2C` [Linagliptin], 0.688.
For the compound `O=C(NOC[C@H](O)CO)c1ccc(F)c(F)c1Nc1ccc(I)cc1F`, the “presynaptic density (Z-score)” value was -0.369.
For `CN[C@@H](C)C(=O)N[C@H](C(=O)N1CCC[C@H]1C(=O)Nc1snnc1-c1ccccc1)C1CCCCC1`, the “presynaptic density (Z-score)” value was -0.107.
Regarding `CCc1cncnc1N1CCN(Cc2nc3ccc(C(F)(F)F)cc3[nH]2)CC1`, the “presynaptic density (Z-score)” value was -0.739.
In the case of `Oc1nc(-c2ccc(C(F)(F)F)cc2)nc2c1CSCC2` it was 0.167.
In the case of `N#C[C@@H]1CCCN1C(=O)CNC12CC3CC(CC(O)(C3)C1)C2` [Vildagliptin (LAF-237)] it was 0.854.
With `Cc1nc(C(=O)NCC(=O)O)c(O)c2ccc(Oc3ccccc3)cc12`, the “presynaptic density (Z-score)” value came out at 0.792.
`O=c1cc(-c2ccc(O)cc2)oc2cc(O)cc(O)c12` [Apigenin]: the “presynaptic density (Z-score)” value was 0.0449.
In the case of `Cc1ccc(NC(=O)C2(c3ccc4c(c3)OC(F)(F)O4)CC2)nc1-c1cccc(C(=O)O)c1` [VX-809 (Lumacaftor)], the “presynaptic density (Z-score)” value is -0.6.
`COC(=O)C1=C(C#N)NC(C)=C(C(=O)OC(C)C)C1c1cccc([N+](=O)[O-])c1` (stereo not drawn) [Nilvadipine]: the “presynaptic density (Z-score)” value was -0.965.
Regarding `NC(=O)C1CCCc2c1[nH]c1ccc(Cl)cc21` (stereo not drawn) [6-Chloro-2,3,4,9-tetrahydro-1H-carbazole-1-carboxamide], the “presynaptic density (Z-score)” value is 0.159.
